A short description of experiment [1]: liver-stage malaria parasite growth inhibition, primary screen, cell-based, HepG2, luciferase luminescence, HepG2 viability (AID 624349; in the data active = parasite load remaining mostly below about 12%, no sharp cut-off; inactive = mostly above about 10%;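 also: 100% = mean of DMSO negative control wells on the same plate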). Particulars: P. berghei liver stage in HepG2, luciferase luminescence, concentration not given here; parasite load remaining: stronger effect = lower value; viability: measured here: HepG2 viability without parasites.
A short description of experiment [2]: sensitizers of A549 cells to miR-34 induction, primary screen, imaging, A549 dox-inducible miR-34, nuclei and caspase counts (AID 1347080). The note with it: A549 miR-34 inducible, Hoechst nuclei count, 48 h.
A short description of experiment [3]: survival rescue of mitochondrial mutant cells in low glucose, primary screen, MELAS cybrids, Rieske KO mouse fibroblasts, CellTiter-Glo (AID 1508586;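 active = mean z-score across replicates of 1.96 or higher in either the MELAS or the Rieske mutant cell line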;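 also: z relative to plate mean and SD of compound and empty wells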). (In general: ATP-based viability assays read luminescence as a measure of living cells.)
A short description of experiment [4]: viability rescue of complex I mutant cybrids, primary screen, cell-based, galactose medium, ATP luminescence (AID 1645843;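 active = z-score of at least 1.8 in each of two replicates, scored against plate mean and spread of sample wells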;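 also: positive z means more ATP and so rescue of galactose-driven cybrid death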). Particulars: complex I mutant cybrid cells, 72 h, stronger effect = higher value.
Where [5] appears, read: stronger effect = lower value, cell number ratio, induced over uninduced.
Where [6] appears, read: measured here: relative caspase fold change +Dox/-Dox.
Where [7] appears, read: measured here: total cells with miR-34 induction, stronger effect = lower value.
The mark [8] stands for this setting: measured here: total cells without miR-34 induction.
[9] abbreviates: MELAS cybrid survival, CellTiter-Glo 48 h, stronger effect = higher value.
[10] abbreviates: Rieske KO mouse fibroblast survival, CellTiter-Glo 72 h.

Several values for one entry are separate records, joined by “and”; a condition that tells them apart may be missing. Identical values can stand only once. The source holds several records for some structures; these can differ, active in one and inactive in another. Activity calls are given as the source filed them.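 The calls were made as follows, unless noted: active = compounds whose cell count with miR-34 switched on is under 0.7 times the count with it off; inactive = the rest.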

With `CCCCCCCCCCCCCCCC(=O)O[C@@H]1[C@@H](O)[C@@H](O)[C@@H](C(NC(=O)[C@@H]2C[C@@H](CCC)CN2C)C(C)Cl)O[C@@H]1SC` (stereo not given in full), in experiment [1], the parasite load remaining is 67.8% (inactive). Besides, the viability in experiment [1] stood at 204%. For the same compound, the fold change in experiment [2] (setting [5]) is 0.867 (inactive); in experiment [2] (setting [6]), 1.18. Besides, the results for the cell count in experiment [2] (setting [7]) and in experiment [2] (setting [8]) were 9340 and 10800, respectively. Moreover, the z-score was 0.27 (inactive) in experiment [3] (setting [9]), -0.444 in experiment [3] (setting [10]) and 0.11 (inactive) in experiment [4].
Consider `CC[C@@H]1OC(=O)C[C@H](O)[C@@H](C)[C@@H](O[C@@H]2O[C@H](C)[C@@H](O[C@H]3C[C@@](C)(O)[C@@H](O)[C@H](C)O3)[C@H](N(C)C)[C@H]2O)[C@@H](C=O)C[C@@H](C)C(=O)/C=C/C(C)=C\[C@@H]1CO[C@H]1O[C@@H](C)[C@H](O)[C@H](OC)[C@@H]1OC`, for which, in experiment [1], the parasite load remaining is 27.3% (inactive). Moreover, in experiment [1], the viability amounted to 67%. In addition, the fold change is 0.839 (inactive) in experiment [2] (setting [5]) and 1.48 in experiment [2] (setting [6]). The cell count in experiment [2] (setting [7]) came out at 9360; in experiment [2] (setting [8]) it was 11200. In addition, the z-score in experiment [3] (setting [9]) is 0.258 (inactive); in experiment [3] (setting [10]) it was -0.691; in experiment [4] it was 0.54 (inactive).
Consider `CC1(C)C[C@H]1C(=O)N/C(=C\CCCCSC[C@@H](N)C(=O)O)C(=O)O`, for which, in experiment [1], the parasite load remaining is 23.2% (inactive). The viability in experiment [1] came out at 65%. In addition, the values for the fold change in experiment [2] (setting [5]) and in experiment [2] (setting [6]) were 0.879 (inactive) and 0.978, respectively. Further, the cell count in experiment [2] (setting [7]) came to 9660; in experiment [2] (setting [8]) it was 11000. The z-score was 0.461 (inactive) in experiment [3] (setting [9]), 1.05 in experiment [3] (setting [10]) and 0.565 (inactive) in experiment [4].
For `CC[C@]1(O)C[C@H]2CN(CCc3c([nH]c4ccccc34)[C@@](C(=O)OC)(c3cc4c(cc3OC)N(C)[C@H]3[C@@](O)(C(N)=O)[C@H](O)[C@]5(CC)C=CCN6CC[C@]43[C@@H]65)C2)C1`, in experiment [1], the parasite load remaining was 29.7% (inactive). Moreover, the viability in experiment [1] worked out at 79.5%. Also, the figures for the fold change in experiment [2] (setting [5]) and in experiment [2] (setting [6]) were 1.02 (inactive) and 1.58, respectively. Also, the cell count was 1810 in experiment [2] (setting [7]) and 1780 in experiment [2] (setting [8]). In addition, the z-score is -2.11 in experiment [3] (setting [9]), 2.09 in experiment [3] (setting [10]) and -1.99 (inactive) in experiment [4].
Consider `CCC(=O)OCC(=O)[C@@]1(OC(=O)CC)[C@@H](C)C[C@H]2[C@@H]3CCC4=CC(=O)C=C[C@]4(C)C3(F)[C@@H](O)C[C@@]21C` (stereo not given in full), for which, in experiment [1], the parasite load remaining was 19.5% (inactive). Also, the viability in experiment [1] amounted to 67%. Moreover, the fold change in experiment [2] (setting [5]) is 0.837 (inactive); in experiment [2] (setting [6]) it was 1.41. The cell count in experiment [2] (setting [7]) was 6650; in experiment [2] (setting [8]), 7940. Moreover, the results for the z-score in experiment [3] (setting [9]), in experiment [3] (setting [10]) and in experiment [4] were 0.189 (inactive), 1.36 and 0.155 (inactive), respectively.
As to `CC(C)C[C@H](NC(=O)[C@@H](Cc1c[nH]c2ccccc12)NC(=O)[C@H](Cc1ccc(O)cc1)NC(=O)[C@H](CO)NC(=O)[C@H](Cc1c[nH]c2ccccc12)NC(=O)[C@H](Cc1cnc[nH]1)NC(=O)[C@@H]1CCC(=O)N1)C(=O)N[C@@H](CCCN=C(N)N)C(=O)N1CCC[C@H]1C(=O)NCC(N)=O`, the parasite load remaining in experiment [1] is 20.9% (inactive). For the same compound, in experiment [1], the viability amounted to 68.5%. Also, the values for the fold change in experiment [2] (setting [5]) and in experiment [2] (setting [6]) were 0.921 (inactive) and 1.16, respectively. Also, the cell count came to 9400 in experiment [2] (setting [7]) and 10200 in experiment [2] (setting [8]). Moreover, the z-score in experiment [3] (setting [9]) is 0.161 (inactive); in experiment [3] (setting [10]), -0.118; in experiment [4] it was 0.68 (inactive).
Turning to `CO/N=C(\C(=O)N[C@@H]1C(=O)N2C(C(=O)[O-])=C(C[N+]3(C)CCCC3)CS[C@H]12)c1csc(N)n1`, the parasite load remaining in experiment [1] was 37.1% (inactive). For the same compound, in experiment [1], the viability stood at 100%. For the same compound, the fold change is 0.872 (inactive) in experiment [2] (setting [5]) and 1.15 in experiment [2] (setting [6]). The cell count amounted to 9480 in experiment [2] (setting [7]) and 10900 in experiment [2] (setting [8]). The z-score was -0.344 (inactive) in experiment [3] (setting [9]), 0.0422 in experiment [3] (setting [10]) and 0.485 (inactive) in experiment [4].
With `CC(C)C[C@H]1C(=O)N2CCC[C@H]2[C@]2(O)O[C@](NC(=O)[C@@H]3C=C4c5cccc6[nH]c(Br)c(c56)CC4N(C)C3)(C(C)C)C(=O)N12` (stereo not given in full), the parasite load remaining in experiment [1] is 20.7% (inactive) and 22.3% (inactive). In addition, in experiment [1], the viability is 50% and 138%. In addition, the fold change was 0.897 (inactive) and 0.925 (inactive) in experiment [2] (setting [5]); 1.56 and 1.14 in experiment [2] (setting [6]). Moreover, the cell count in experiment [2] (setting [7]) was 7190 and 8820; in experiment [2] (setting [8]), 8020 and 9530. The z-score in experiment [3] (setting [9]) was -0.909 (inactive); in experiment [3] (setting [10]) it was 0.597; in experiment [4] it was 0.045 (inactive).
Take `CS(=O)(=O)c1ccc([C@@H](O)[C@@H](COC(=O)CN)NC(=O)C(Cl)Cl)cc1`: in experiment [1], the parasite load remaining was 19.3% (inactive). In addition, the viability in experiment [1] stood at 69.5%. The fold change in experiment [2] (setting [5]) was 0.967 (inactive); in experiment [2] (setting [6]) it was 1.61. In addition, the cell count is 9390 in experiment [2] (setting [7]) and 9720 in experiment [2] (setting [8]). Moreover, the values for the z-score in experiment [3] (setting [9]), in experiment [3] (setting [10]) and in experiment [4] were -0.278 (inactive), 1.38 and -1.12 (inactive), respectively.
Take `CCC(=O)OC(OP(=O)(CCCCc1ccccc1)CC(=O)N1C[C@H](C2CCCCC2)C[C@H]1C(=O)O)C(C)C` (stereo not given in full): in experiment [1], the parasite load remaining was 49.8% (inactive). In experiment [1], the viability came to 108%. Further, the fold change in experiment [2] (setting [5]) was 0.948 (inactive); in experiment [2] (setting [6]), 2.49. The cell count worked out at 10100 in experiment [2] (setting [7]) and 10700 in experiment [2] (setting [8]). Moreover, the z-score in experiment [3] (setting [9]) is 0.354 (inactive) and -0.69 (inactive); in experiment [3] (setting [10]), -0.176 and -1.17; in experiment [4], 0.59 (inactive).
Turning to `CN1[C@@H](C[C@H](O)c2ccccc2)CCC[C@H]1CC(=O)c1ccccc1`, the parasite load remaining in experiment [1] was 53.1% (inactive). In addition, the viability in experiment [1] turned out to be 128%. The figures for the fold change in experiment [2] (setting [5]) and in experiment [2] (setting [6]) were 0.934 (inactive) and 1.15, respectively. For the same compound, the cell count was 9500 in experiment [2] (setting [7]) and 10200 in experiment [2] (setting [8]). The z-score is -0.675 (inactive) in experiment [3] (setting [9]), -0.32 in experiment [3] (setting [10]) and 0.205 (inactive) in experiment [4].
As for `CC(C)C[C@@H](NC(=O)[C@H](Cc1ccccc1)NC(=O)c1cnccn1)B(O)O`, the parasite load remaining in experiment [1] was -0.325% (inactive). Besides, the viability in experiment [1] was 1%. The results for the fold change in experiment [2] (setting [5]) and in experiment [2] (setting [6]) were 1.12 (inactive) and 1.54, respectively. The cell count in experiment [2] (setting [7]) was 1190; in experiment [2] (setting [8]) it was 1060. For the same compound, the z-score is -1.11 (inactive) in experiment [3] (setting [9]), 0.911 in experiment [3] (setting [10]) and -2.25 (inactive) in experiment [4].
Take `CC1/C=C/C=C/CC/C=C/C=C/C=C/C=C/C(O[C@@H]2O[C@H](C)[C@@H](O)[C@H](N)[C@@H]2O)CC(O)C(C(=O)O)C(O)CC(=O)CC(O)C(O)CCC(O)CC(O)CC(O)CC(=O)OC(C)C(C)C1O` (stereo not given in full): the parasite load remaining in experiment [1] is 90.8% (inactive) and 24.4% (inactive). The viability in experiment [1] is 111% and 90.5%. For the same compound, the fold change was 0.86 (inactive) and 0.844 (inactive) in experiment [2] (setting [5]); 1.56 and 1.28 in experiment [2] (setting [6]). In addition, the cell count in experiment [2] (setting [7]) was 9420 and 8760; in experiment [2] (setting [8]), 11000 and 10400. Moreover, the z-score in experiment [3] (setting [9]) was 2.26 (active) and 0.353 (inactive); in experiment [3] (setting [10]) it was 0.0499 and 0.288; in experiment [4] it was 0.5 (inactive).
In the case of `CCCCC(C)(O)C/C=C/[C@H]1[C@H](O)CC(=O)[C@@H]1CCCCCCC(=O)OC` (stereo not given in full), the parasite load remaining in experiment [1] was 25.9% (inactive). Also, the viability in experiment [1] was determined as 64%. Moreover, the fold change in experiment [2] (setting [5]) is 1.01 (inactive) and 0.901 (inactive); in experiment [2] (setting [6]), 1.23 and 1.3. In addition, the cell count is 5920 and 9930 in experiment [2] (setting [7]); 5880 and 11000 in experiment [2] (setting [8]). For the same compound, the z-score in experiment [3] (setting [9]) is -0.242 (inactive) and 0.112 (inactive); in experiment [3] (setting [10]) it was -0.698 and -0.238; in experiment [4], 0.245 (inactive).
Turning to `CC(C)C[C@H](NC(=O)[C@@H](COC(C)(C)C)NC(=O)[C@H](Cc1ccc(O)cc1)NC(=O)[C@H](CO)NC(=O)[C@H](Cc1c[nH]c2ccccc12)NC(=O)[C@H](Cc1cnc[nH]1)NC(=O)[C@@H]1CCC(=O)N1)C(=O)N[C@@H](CCCN=C(N)N)C(=O)N1CCC[C@H]1C(=O)NNC(N)=O`, the parasite load remaining in experiment [1] is 53.9% (inactive). Also, the viability in experiment [1] was 102%. Further, the figures for the fold change in experiment [2] (setting [5]) and in experiment [2] (setting [6]) were 0.891 (inactive) and 1.53, respectively. In addition, the values for the cell count in experiment [2] (setting [7]) and in experiment [2] (setting [8]) were 10600 and 11900, respectively. Further, the z-score in experiment [3] (setting [9]) was -0.533 (inactive); in experiment [3] (setting [10]) it was -0.444; in experiment [4], 0.71 (inactive).

What is called viability is a read-out of living cells in per cent, often relative to untreated cells.
